The nature of test [1]: qHTS assay to identify small molecule antagonists of the estrogen receptor alpha (ER-alpha) signaling pathway using the BG1 cell line in the presence of 0.1 nM 17-beta-estradiol - cell viability counter screen (AID 1259241). Note: nearly all actives have a fitted effect of over 40% in size. In short, it runs like this:
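CellTiter-Fluor read (30 min, 37C) on ER-alpha/ERE-luc VM7Luc4E2 cells; 22 hr compound treatment; agonist 0.1 nM E2 final; same-well multiplex.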
In general terms: In qHTS, concentration-response curves come from the screen itself.

Test [2] is described as follows: qHTS assay to identify small molecule antagonists of the androgen receptor (AR) signaling pathway using the MDA cell line in the presence of 0.5 nM R1881 - cell viability counter screen (AID 1259242). Note: nearly all actives have a fitted effect of over 45% in size. In short, it runs like this:
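qHTS format. MDA-kb2 (MMTV-luc, AR/GR responsive) + cpd + 0.5 nM R1881 final, 16 hr 37C/0% CO2 → CellTiter-Fluor 30 min → fluorescence intensity.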

For test [3], the target named is Estrogen receptor (Homo sapiens) (UniProt P03372). In words: qHTS assay to identify small molecule antagonists of the estrogen receptor alpha (ER-alpha) signaling pathway using the BG1 cell line in the presence of 0.1 nM 17-beta-estradiol (AID 1259244). Note: nearly all actives have a fitted effect of over 50% in size. Note: potency is the fitted concentration of half-maximal effect. The gist of the method:
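Reporter is a stably transfected luciferase under four estrogen responsive elements in VM7Luc4E2 cells expressing native full-length ER-alpha; inhibition of 0.1 nM (final) 17beta-estradiol-driven signal over 22 h is read by luminescence.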

Test [4] can be described thus: qHTS assay to identify small molecule HDAC inhibitors - cell viability counter screen (AID 1259365). Note: series mostly up to about 92 µM; nearly all actives have a fitted effect of over 50% in size. In short, it runs like this: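 To flag cytotoxic hits, 1,500 wild-type HCT-116 cells per well, plated the day before, receive test compounds for 2hr at 37 C before CellTiter-Glo reagent and a luminescence read.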
The nature of test [5]: qHTS assay to identify small molecule antagonists of the sonic hedgehog signaling (Shh) pathway - cell viability counter screen (AID 1259367). Note: nearly all actives have a fitted effect of over 55% in size. In short, it runs like this: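 CellTiter-Fluor signal in conditioned medium-stimulated 3T3 Gli1-Luc cells, 23 hr compound exposure, 37C.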
A short description of test [6]: qHTS assay to identify small molecule agonists of the sonic hedgehog signaling (Shh) pathway (AID 1259368; calls by dose curve;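 note: NIH/3T3-derived 3T3Gli1-Luc cells carrying a stable Gli1-driven firefly luciferase reporter; series mostly up to about 92 µM; nearly all actives have a fitted effect of over 15% in size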). In short, it runs like this:
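Quantitative high-throughput format using a Gli1-driven firefly luciferase reporter line derived from NIH/3T3 cells. After a 24 hr compound treatment at 37 C and 5% CO2, luminescence reported Gli1 response element activity.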

Test [7] is described as follows: qHTS assay to identify small molecule agonists of the estrogen receptor beta (ER-beta) signaling pathway - cell viability counter screen (AID 1259380). Note: nearly all actives have a fitted effect of over 30% in size. Note: potency is the fitted concentration of half-maximal effect. In short, it runs like this:
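Steps: plate ER-beta-UAS-bla HEK293T cells, rest 6 hr; add compounds in DMSO; incubate 16 hr at 37C, 5% CO2; add FRET substrate 2 hr; add CellTiter-Glo, wait 30 min at room temperature; read luminescence.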

Test [8] has as its target Estrogen receptor (Homo sapiens) (UniProt P03372). In words: qHTS assay to identify small molecule agonists of the estrogen receptor alpha (ER-alpha) signaling pathway in the presence of an antagonist (AID 1259383; calls by dose curve; note: top concentration of the series differs between compounds; nearly all actives have a fitted effect of over 15% in size). The gist of the method:
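Readout was ERE-driven luciferase luminescence in VM7Luc4E2 cells, which express full-length ER-alpha endogenously. Compounds were tested at 15 concentrations for 22hr alongside 10.0nM ICI-182,780 (final concentration).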

A short description of test [9]: qHTS assay to identify small molecule agonists or antagonists of the thyroid stimulating hormone receptor (TSHR) signaling pathway - wild type cell line counter screen (AID 1259384; calls by dose curve). In short, it runs like this: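 Counter screen in untransfected Hek293: compounds (15-point titration, triplicate) plus phosphodiesterase inhibitor Ro20-1724 added after 18 h plating; 30 min RT. Intracellular cAMP via competitive d2/cryptate immunoassay, 1 h incubation.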

Test [10] has as its target Thyrotropin receptor (Homo sapiens) (UniProt P16473). Nature of the test: qHTS assay to identify small molecule antagonists of the thyroid stimulating hormone receptor (TSHR) signaling pathway (AID 1259385; calls by dose curve; note: nearly all actives have a fitted effect of over 20% in size). In short, it runs like this: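 Antagonist mode: compound-treated TSHR-expressing HEK293 cells were stimulated with 1.5 ng/mL TSH (final) in presence of Ro20-1724 for 30 min at RT. HTRF cAMP detection after 1 h; each compound tested at 15 concentrations, triplicate.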

Test [11] can be described thus: qHTS assay to identify small molecule agonists of the sonic hedgehog signaling (Shh) pathway - cell viability counter screen (AID 1259366). Note: nearly all actives have a fitted effect of over 50% in size. The gist of the method: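 Fluorescence from CellTiter-Fluor reports live cells in this counter screen. NIH/3T3-derived Gli1-Luc reporter cells receive test compounds for 24hr at 37C; reagent goes in at 23hr.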
A short description of test [12]: qHTS assay to identify small molecule antagonists of the sonic hedgehog signaling (Shh) pathway (AID 1259369; calls by dose curve; note: nearly all actives have a fitted effect of over 45% in size; note: potency is the fitted concentration of half-maximal effect). In short, it runs like this: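 Stable Gli1-Luc reporter NIH/3T3 clone; quantitative HTS in stimulated mode with conditioned medium. Luminescence measured after 24hr compound treatment at 37 C.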
Test [13] in a line: qHTS assay to identify small molecule agonists of the androgen receptor (AR) signaling pathway in the presence of an antagonist - cell viability counter screen (AID 1259379).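 Note: MDA-kb2 human breast cancer cells carrying an MMTV luciferase reporter; series mostly up to about 92 µM; nearly all actives have a fitted effect of over 25% in size.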 In short, it runs like this: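 Nilutamide-containing (3.0uM final) MDA-kb2 cultures, 3,000 cells/well, were treated with compounds across 15 concentrations. After 16 hr at 37C with no CO2, cell viability was determined by CellTiter-Fluor fluorescence in the luciferase assay wells.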

Test [14] is described as follows: qHTS assay to identify small molecule antagonists of the estrogen receptor beta (ER-beta) signaling pathway - cell viability counter screen (AID 1259382).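 Note: HEK293T cells carrying ER-beta-UAS-bla reporter stimulated with estradiol; series mostly up to about 92 µM; nearly all actives have a fitted effect of over 55% in size.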 In short, it runs like this:
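Viability is scored by CellTiter-Glo luminescence (30 min, room temperature) in ER-beta-UAS-bla HEK293T wells already read for reporter fluorescence. Compound exposure lasts 16 hr at 37C alongside 1nM 17-beta-estradiol in charcoal-stripped serum medium.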

Test [15] can be described thus: qHTS assay to identify small molecule HDAC inhibitors (AID 1259364). For activity change, negative = inhibition: top concentration of the series differs between compounds. Note: potency is the fitted concentration of half-maximal effect.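 Note: wild-type HCT-116 cells with endogenous class I/II HDAC activity; nearly all actives have a fitted effect of over 45% in size.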 The gist of the method: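 Quantitative high-throughput format: overnight-seeded HCT-116 cells got compounds for 2 hr at 37C; HDAC-Glo I/II reagent added, 30 min RT, luminescence measured.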
Test [16] addresses Estrogen receptor beta (Homo sapiens) (UniProt Q92731). Nature of the test: qHTS assay to identify small molecule antagonists of the estrogen receptor beta (ER-beta) signaling pathway (AID 1259378; active = well fitted inhibition curve with a large enough effect in the signal ratio in the repeat runs, not every such curve was filed as active; the % refers to the signal ratio). The gist of the method: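 Antagonist mode: compounds added to beta-lactamase reporter HEK293T ER-beta-UAS cells stimulated with E2 (1nM final), 16 hr at 37C. LiveBLAzer B/G FRET substrate, 2 hours room temperature, fluorescence read-out.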

Test [17] is described as follows: qHTS assay to identify small molecule phospholipidosis (PLD) inducers (AID 1259344; active = well fitted curve in the direction sought with a large enough effect; an effect the other way counts as inactive or inconclusive). In short, it runs like this:
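Accumulated phospholipid, stained red by LipidTOX during 24 h compound treatment of HepG2 cells at 37 C, is quantified from images as pit number and intensity, normalised per cell using Hoechst-stained nuclei.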

In test [18] the target is Estrogen receptor beta (Homo sapiens) (UniProt Q92731). Nature of the test: qHTS assay to identify small molecule agonists of the estrogen receptor beta (ER-beta) signaling pathway (AID 1259377; active = well fitted activation curve with a large enough effect in the signal ratio in the repeat runs, not every such curve was filed as active; the % refers to the signal ratio). The gist of the method:
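Screening used GripTite ER-beta-UAS-bla cells held in 2% charcoal-stripped FBS medium. After overnight (16 hr) compound incubation at 37C, beta-lactamase activity was detected with a FRET substrate by fluorescence.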

The structures appear in SMILES notation. A number with no mark means an inactive call. Records with an inconclusive call do not appear. Activity calls are given as the source filed them. Unless noted, calls come from the whole dose curve; as a rule, active = well fitted curve in the direction sought with a large enough effect in the repeat runs; inconclusive = weak or mixed curves; inactive = no such curve, though single readings can be large; an effect the other way counts as inactive or inconclusive.
% is set by controls: 0 for no effect and ±100 for the full control effect.

Estrogen receptor beta (Homo sapiens), sequence (Q92731 whole entry, looked up): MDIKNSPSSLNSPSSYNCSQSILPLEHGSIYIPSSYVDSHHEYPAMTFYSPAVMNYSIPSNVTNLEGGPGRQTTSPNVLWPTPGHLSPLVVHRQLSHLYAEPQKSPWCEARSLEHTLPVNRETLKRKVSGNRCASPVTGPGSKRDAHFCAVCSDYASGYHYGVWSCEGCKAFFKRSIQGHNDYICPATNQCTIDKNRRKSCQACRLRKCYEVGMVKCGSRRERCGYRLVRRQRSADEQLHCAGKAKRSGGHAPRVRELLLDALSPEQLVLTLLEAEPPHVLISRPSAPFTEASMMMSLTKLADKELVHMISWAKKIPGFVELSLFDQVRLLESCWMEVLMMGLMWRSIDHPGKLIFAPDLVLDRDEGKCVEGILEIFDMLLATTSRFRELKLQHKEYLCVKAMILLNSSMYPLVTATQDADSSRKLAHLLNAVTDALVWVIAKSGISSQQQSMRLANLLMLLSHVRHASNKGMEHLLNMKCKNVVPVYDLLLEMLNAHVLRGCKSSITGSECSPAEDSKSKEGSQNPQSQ
Thyrotropin receptor (Homo sapiens), sequence (P16473 whole entry, looked up): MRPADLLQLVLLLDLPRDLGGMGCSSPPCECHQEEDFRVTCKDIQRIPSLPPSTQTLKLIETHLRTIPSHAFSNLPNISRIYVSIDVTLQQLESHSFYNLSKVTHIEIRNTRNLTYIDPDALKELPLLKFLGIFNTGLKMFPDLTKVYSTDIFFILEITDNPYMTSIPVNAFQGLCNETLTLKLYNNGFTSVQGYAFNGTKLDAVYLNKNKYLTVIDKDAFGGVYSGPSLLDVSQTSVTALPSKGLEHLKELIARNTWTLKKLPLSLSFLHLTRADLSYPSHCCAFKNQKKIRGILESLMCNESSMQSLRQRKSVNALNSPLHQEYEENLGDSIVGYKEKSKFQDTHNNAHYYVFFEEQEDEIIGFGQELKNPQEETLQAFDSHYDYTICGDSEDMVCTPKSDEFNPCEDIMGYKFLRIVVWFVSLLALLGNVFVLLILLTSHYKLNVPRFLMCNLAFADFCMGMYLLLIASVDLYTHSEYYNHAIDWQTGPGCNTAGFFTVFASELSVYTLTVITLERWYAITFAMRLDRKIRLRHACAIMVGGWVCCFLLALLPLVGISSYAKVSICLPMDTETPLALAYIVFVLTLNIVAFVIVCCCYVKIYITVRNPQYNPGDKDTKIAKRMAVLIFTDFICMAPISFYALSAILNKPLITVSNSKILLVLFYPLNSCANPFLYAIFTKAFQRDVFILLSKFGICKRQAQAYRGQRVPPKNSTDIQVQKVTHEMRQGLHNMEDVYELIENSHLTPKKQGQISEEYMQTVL
Estrogen receptor (Homo sapiens), sequence (P03372 whole entry, looked up): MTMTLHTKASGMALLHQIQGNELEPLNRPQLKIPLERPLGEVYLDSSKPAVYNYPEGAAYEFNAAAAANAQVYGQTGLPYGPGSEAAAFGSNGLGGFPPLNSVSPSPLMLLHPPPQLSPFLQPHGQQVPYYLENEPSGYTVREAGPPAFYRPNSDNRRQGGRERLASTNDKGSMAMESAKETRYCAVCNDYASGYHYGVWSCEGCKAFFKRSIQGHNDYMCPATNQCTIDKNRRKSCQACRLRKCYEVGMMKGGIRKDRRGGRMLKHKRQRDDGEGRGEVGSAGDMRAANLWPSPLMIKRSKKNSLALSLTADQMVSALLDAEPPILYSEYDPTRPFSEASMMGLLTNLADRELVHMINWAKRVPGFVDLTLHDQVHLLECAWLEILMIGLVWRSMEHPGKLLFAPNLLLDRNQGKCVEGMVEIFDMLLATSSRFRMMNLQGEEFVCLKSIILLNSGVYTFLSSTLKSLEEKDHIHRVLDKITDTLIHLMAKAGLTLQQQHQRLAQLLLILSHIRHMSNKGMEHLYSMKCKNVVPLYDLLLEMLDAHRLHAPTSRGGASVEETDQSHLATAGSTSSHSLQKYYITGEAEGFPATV

For the compound `NCCCOCCOCCOCCCN`, the Potency entry in test [1], in test [2], in [3], in test [5], in test [8] and in test [9] was “inactive” in each case. Also, the Potency entry in test [10] was “inactive”. The call in test [4] and in test [6] was inactive. Also, the Potency in test [7] was 15.4 µM (active).
For the compound `CCCCCCCCCCCCC(=O)O`, the Potency entry in [1], in test [2], in test [3], in test [11], in [13] and in test [8] was “inactive” throughout. Besides, the Potency result in [9] and in [10] was “inactive” each time. For the same compound, the outcome in [4] and in [6] was inactive. Further, the Potency in test [12] was 2.74 µM (active); in test [7], 54.6 µM (active).
`C1=Cc2ccccc2C1`: the Potency result in test [1], in test [2], in [3], in test [11], in test [5] and in [12] was “inactive” throughout. The Potency result in test [13], in test [7] and in test [14] was “inactive” each time. In test [4], the compound was called inactive.
Consider `CCCc1ccccc1`, for which the Potency result in test [1], in test [2], in test [3], in test [15], in test [11] and in [5] was “inactive” throughout. Besides, the Potency result in test [12], in test [16], in [13], in test [7], in test [14] and in test [8] was “inactive” each time. Besides, the Potency result in test [9] and in test [10] was “inactive” in each case. For the same compound, the outcome in [4] was inactive.
Take `N#Cc1cc2ccccc2c2ccccc12`: the Potency result in test [1], in test [2], in [3], in [15], in [11] and in test [5] was “inactive” in each case. Moreover, the Potency result in test [12], in [13], in test [8], in test [9] and in test [10] was “inactive” each time. Besides, the call in [4] and in test [6] was inactive.
On to `CC1(C)[C@H]2CC[C@]1(C)[C@H](O)C2`, for which the Potency result in test [1], in test [2], in test [17], in test [15], in test [11] and in test [5] was “inactive” throughout. In addition, the Potency entry in test [12], in [16], in test [13], in [7], in test [14] and in test [10] was “inactive” throughout. The compound was called inactive in test [4] and in test [6].
Turning to `CCCCCCCCC(CO)CCCCCC` (stereo not drawn), the Potency result in test [1], in [2], in test [3], in test [15], in [11] and in test [5] was “inactive” throughout. The Potency result in test [12], in [16], in test [13], in test [7], in [14] and in test [9] was “inactive” throughout. Besides, the Potency result in test [10] is “inactive”.
On to `CC(C)(C)C1CCCCC1O` (stereo not drawn), for which the Potency result in [1], in test [2], in [3], in [11], in test [5] and in [12] was “inactive” each time. Besides, the Potency result in [13], in [7], in test [14], in test [8], in [9] and in test [10] was “inactive” throughout. For the same compound, the outcome in test [4] was inactive.
For the compound `CC(CN)CCCN` (stereo not drawn), the Potency result in test [1], in test [2], in [3], in test [15], in test [11] and in test [5] was “inactive” in each case. Further, the Potency result in test [16], in test [13], in [7], in test [14], in [8] and in [9] was “inactive” in each case. Moreover, the Potency entry in test [10] was “inactive”. The result in test [4] and in [6] was inactive.
`O=C(c1ccccc1)c1ccc2n1CCC2C(=O)O` (stereo not drawn): the Potency result in test [1], in [2], in test [17], in test [11], in test [5] and in test [12] was “inactive” each time. Besides, the Potency result in test [13], in test [7] and in test [14] was “inactive” throughout. The Potency in test [15] was 7.5 µM (active). The call in [4] and in [6] was inactive.
Consider `Cc1cccc(Oc2ccccc2)c1`, for which the Potency entry in test [1], in test [2], in [15], in test [11], in test [5] and in test [12] was “inactive” each time. Further, the Potency result in test [8], in test [9] and in test [10] was “inactive” in each case. In addition, the Potency in test [3] is 66.8 µM (active); in [7], 9.44 µM (active). In addition, the compound was classed as inactive in [4] and in test [6].
As to `N#CCc1cccc(C(F)(F)F)c1`, the Potency result in test [1], in test [2], in [3], in test [15], in test [11] and in test [5] was “inactive” each time. For the same compound, the Potency entry in [12], in [13], in [7], in test [14], in test [9] and in test [10] was “inactive” throughout. The compound was called inactive in test [4].
For `CCN(CCO)CCCC(C)Nc1ccnc2cc(Cl)ccc12` (stereo not drawn), the activity change, negative = cytotoxicity is -6.05% [at 8.39 µM] in test [1]; 0.62% [at 8.39 µM] in [4]; -1.54% [at 8.39 µM] in test [13]; 3.81% [at 8.39 µM] in test [7]; -2.09% [at 8.39 µM] in test [14]. Further, the values for the viability change, negative = cytotoxic in [2], in test [11] and in test [5] were -0.563% [at 8.39 µM], -3.56% [at 8.39 µM] and 1.32% [at 8.39 µM], respectively. In addition, in [17], the Potency entry is “inactive”. Besides, the activity change, negative = inhibition in [15] is 16.3% [at 8.39 µM]; in test [12], 5.56% [at 8.39 µM]; in [10] it was -2.73% [at 8.39 µM]. Further, the activity change in [6] is 0.0324% [at 8.39 µM]. In [9], the cAMP activity change is -5.44% [at 8.39 µM, stronger effect = higher value].
`O=[N+]([O-])c1cccc(Cl)c1Cl`: the Potency entry in test [1], in test [2], in test [3], in test [11], in [5] and in test [12] was “inactive” each time. Moreover, the Potency entry in [18], in test [16], in test [13], in test [7], in test [14] and in test [8] was “inactive” each time. Besides, the Potency entry in test [9] and in test [10] was “inactive” each time. Further, the result in test [4] and in [6] was inactive.

The values are drawn from PubChem BioAssay (Tox21).
